D2 ag-1: D2 dopamine receptor (human) agonism. HEK293 T-REx D2 cells, calcium flux agonist mode. activation, % at 2 µM. AID 485358. actives 0.53% (n = 340,000);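 active means activation over 3 SD above normal in the single-dose calcium agonist read, cut at about 30% in these data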; further: 0% is about no effect
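In this primary screen, compounds producing a positive calcium signal within 180 s of addition to tetracycline-induced, force-coupled HEK293 Trex D2 cells are flagged; cells are dye-loaded with a no-wash calcium kit beforehand.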
D2 PAM-1: positively modulates the human D2 dopamine receptor allosterically. AID 485347. HEK293 T-REx D2, calcium flux, EC20 dopamine potentiation. P14416. actives 0.34% (n = 340,000). potentiation, % at 10 µM;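 active means potentiation over 3 SD above the plate norm, cut at about 30% in these data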; further: 0% is about no effect
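Potentiation of an EC20 dopamine calcium response measured kinetically over 180 s, after a preceding 180 s compound-only read flagging agonists. Cells: inducible Hek293 Trex D2 line, 4000/well, cultured overnight at 30 C before dye loading.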
D2 antag: antagonizes the human D2 dopamine receptor. P14416. HEK293 TREx D2 cells, calcium flux, dopamine EC80. inhibition, % at 10 µM. actives 2% (n = 340,000). AID 485344; in the data active means inhibition above about 30%; inactive means below that, where a call was filed; further: 0% is about no effect
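In this primary screen, negative modulation is detected by tracking calcium flux after an EC80 dopamine challenge in inducible HEK293 T-REx D2 cells preexposed to test compound for 180 s.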
D2 ag-2: activates the human D2 dopamine receptor | actives 0.084% (n = 360,000) | activation, % (test concentration not listed) | P14416 | DiscoveRx PathHunter D2 beta-arrestin, luminescence, 90 min; 100% = 57 uM dopamine signal; in the data active means activation above about 40%; inconclusive means between about 15% and that limit
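DiscoveRx PathHunter D2 beta-arrestin cells (2,100/well) attached overnight, then compound-stimulated 90 min at 37 C in HBSS/10 mM HEPES/0.1% Tween-20 buffer; beta-galactosidase complementation read by luminescence after 1 h at ambient temperature. Dopamine 57 uM final (EC100) as control.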
D2 PAM-2: human D2 receptor positive allosteric modulation; P14416; DiscoveRx D2 beta-arrestin cells, luminescence, 90 min; 100% = 57 uM dopamine signal; potentiation, % (concentration not given with the values); actives 0.23% (n = 360,000); AID 624464; in the data active means potentiation above about 50%; inconclusive means mostly about 30% to 49%
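PathHunter D2 cells, attached overnight at 37 deg C, received compound in DMSO plus dopamine at EC20 (50 nM final) for 90 min at 37 deg C. Beta-arrestin recruitment was read as luminescence after 1 h with detection reagent at ambient temperature.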
D3 arrestin ag: confirmation of human D3 dopamine receptor agonists, beta-arrestin. shares compounds with D2 ag-1. DiscoveRx D3 beta-arrestin cells, luminescence, 90 min. Potency, µM (doses to about 76.9 µM), for inactives: at the top dose activation, hits mostly activators. actives 4% (n = 2,300). AID 720506;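 further: potency means the concentration at half of the fitted maximal effect; 100% = dopamine control response; nearly all actives have a fitted effect of over 70% in size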
Target sequence (P35462 whole entry, looked up): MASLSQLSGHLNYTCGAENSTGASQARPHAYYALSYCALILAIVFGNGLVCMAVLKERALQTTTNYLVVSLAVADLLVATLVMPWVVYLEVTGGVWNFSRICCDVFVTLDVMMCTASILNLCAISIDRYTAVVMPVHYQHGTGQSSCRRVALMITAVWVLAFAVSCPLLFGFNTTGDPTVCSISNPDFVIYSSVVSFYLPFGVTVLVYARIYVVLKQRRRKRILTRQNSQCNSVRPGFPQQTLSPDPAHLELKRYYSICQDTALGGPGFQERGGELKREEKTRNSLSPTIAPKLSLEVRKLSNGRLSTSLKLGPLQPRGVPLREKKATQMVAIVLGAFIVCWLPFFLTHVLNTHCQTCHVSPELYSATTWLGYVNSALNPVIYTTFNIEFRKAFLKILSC
D2 ag-3: activates human D2 dopamine receptor in D3 counterscreen; AID 720507; Potency, µM (highest dose often 76.9 µM), for inactives: at the highest dose activation, most hits filed as activators; DiscoveRx PathHunter D2 beta-arrestin, luminescence, 90 min; response scale: percent relative to full dopamine signal; shares compounds with D2 ag-1; actives 5.9% (n = 2,300); further: potency means the concentration at half of the fitted maximal effect; % of control where 0% means no effect; nearly all actives have a fitted effect of over 70% in size
The depositor's hits bear a star; ? = inconclusive; nt = no result shown. The list is not random: actives were taken first. Their share in the collection is about 2.4%. Unless noted, the call rests on the fitted dose curve; in most records, active means well fitted activation curve with a large enough effect; inconclusive means small, poorly fitted or top-dose-only effect; inactive means flat fitted curve, though single readings scatter.

SMILES	D2 ag-1	D2 PAM-1	D2 antag	D2 ag-2	D2 PAM-2	D3 arrestin ag	D2 ag-3
COc1ccc(-n2nc(C(=O)NCC(=O)NCCCN3CCCCCC3)c3ccccc3c2=O)cc1Cl	3.1	8.3	1.2	3.1	-8.8	nt	nt
Oc1nc(Nc2ccc(F)cc2)sc1/C=C1\C=Nc2ccccc21	-0.6	-7.0	9.0	-0.4	-17.2	nt	nt
CCc1nnc(NC(=O)c2ccc(COc3ccccc3)o2)s1	-1.0	29.9	-12.4	-1.6	-3.3	nt	nt
O=C(NCCOC(=O)c1ccc(C(=O)OCCNC(=O)c2cccnc2)s1)c1cccnc1	69.2*	-28.2	28.8	-4.8	-2.0	-7.6%	-3.7%
COc1ccc(CCNC(=O)c2ccc3nc(Cc4ccccc4)oc3c2)cc1OC	-0.5	5.6	nt	nt	nt	nt	nt
CN(CC(=O)NCCN1CCN(c2ccccc2)CC1)S(=O)(=O)c1ccc2c(c1)CCC(=O)N2	81.8*	-21.6	74.6*	1.0	-6.0	?	?
O=C(Nc1cccc(Cl)c1)c1nc[nH]c1C(=O)NCc1ccccc1	1.4	1.6	-1.2	-4.0	-7.0	-5.0%	-2.3%
COc1ccc(CN2CCN(C(=O)c3ccc(S(=O)(=O)N4CCCCCC4)cc3)CC2)cc1	nt	nt	nt	-1.4	-4.1	6.0%	13.8%
COc1cccc(/C=N/NC(=S)Nc2cccc(S(=O)(=O)N(C)C)c2)c1	2.2	-10.9	0.7	-1.0	-4.8	nt	nt
O=C(CCN1CCCC1Cc1ccccc1)c1ccc2c(c1)OCCO2 (configuration not stated)	82.4*	-27.6	108.7*	6.8	-17.5	?	?
N#CC1(c2ccccc2)CCC(NCCc2ccccc2)CC1 (configuration not stated)	2.7	-24.2	45.6*	-0.3	-19.5	nt	nt
Cn1c2c(c(=O)n(C)c1=O)C(C(F)(F)F)(C(F)(F)F)N=C(c1ccc(Cl)cc1)N2	5.4	17.8	1.2	4.4	?	?	0.6%
O=C1OC/C(=C(/O)c2ccc(Cl)cc2)C1=O	nt	nt	nt	2.7	-19.5	nt	nt
CC(C)(O[C@@H]1O[C@H](CO)[C@@H](O)[C@H](O)[C@H]1O)[C@@H]1CC=C(C(=O)O)CC1	-1.0	10.4	-18.4	-2.0	4.6	-3.2%	-2.1%
CCc1nnc(NC(=O)COc2ccc3c(c2)OCO3)s1	0.2	30.4*	12.3	2.8	-1.5	nt	nt
Nc1ccc(-c2nc3cc([N+](=O)[O-])ccc3o2)cc1	1.0	18.4	-6.3	-2.6	-12.0	17.4%	6.8%
COC(=O)CCCCC(=O)OC	-0.3	2.3	36.5*	0.7	-6.3	nt	nt
O=C(NC1CC(=O)N(c2cccc(F)c2)C1)c1ccc(S(=O)(=O)N2CCCCC2)cc1 (configuration not stated)	nt	-2.3	nt	nt	nt	nt	nt
Nc1ncnc2c1ncn2[C@@H]1O[C@H](C(=O)N[C@H]2c3ccccc3C[C@H]2OC=O)[C@@H](O)[C@H]1O	nt	nt	nt	5.5	1.3	nt	nt
CCOc1ccc(S(=O)(=O)N2CCCCC2)c(C)c1C	-2.4	-6.8	12.3	-3.1	0.6	-10.5%	-0.7%
Cc1cc(C)c(S(=O)(=O)NC2CC(C)(C)NC(C)(C)C2)cc1C	30.0*	1.9	15.0	-3.1	1.0	9.3%	5.6%
COc1cc(NC(=O)CCc2nnc3ccc(NCc4ccco4)nn23)cc(OC)c1	51.7*	0.8	3.5	-1.3	0.1	10.8%	15.0%
O=C(c1cc(-c2ccco2)on1)N1CCN(c2ccccc2)CC1	45.3*	-14.0	0.3	-0.2	-3.8	-5.5%	-0.4%
O=C(CCN1C(=O)COc2ccccc21)NCCN1CCN(c2ccccc2F)CC1	35.6*	-24.1	44.7*	2.0	-27.0	-5.2%	1.2%
CCSc1oc(-c2ccco2)nc1S(=O)(=O)c1ccc(F)cc1	-0.5	15.8	-7.4	-2.7	-7.4	nt	nt
SMILES	D2 ag-1	D2 PAM-1	D2 antag	D2 ag-2	D2 PAM-2	D3 arrestin ag	D2 ag-3
Cc1ccc(C)c(OCCC(=O)OCc2csc(CC(=O)Nc3ccccc3C)n2)c1	1.0	17.0	2.1	3.3	9.8	nt	nt
O=C(O)c1ccc(S(=O)(=O)c2ccc3c(c2)C(=O)N(c2ccc(O)cc2)C3=O)cc1	61.1*	-26.1	-2.7	4.2	-1.7	11.5%	8.5%
CNC(=S)Nc1cc2oc3ccccc3c2cc1OC	57.1*	-18.9	13.8	2.3	7.4	-1.9%	16.5%
CCC(=O)N/C(N)=N/c1nc(C)c2cc(OC)ccc2n1	nt	nt	nt	1.0	-8.3	nt	nt
CC(C)N(C(=O)Nc1ccc2nsnc2c1)C(C)C	52.8*	-1.2	-1.5	5.8	5.0	?	19.1%
CCN(CC)c1ccc2cc(C(N)=O)c(=N)oc2c1	44.3*	1.6	-10.4	-2.4	1.5	-6.2%	2.1%
O=C(Nn1cnc2ccccc2c1=O)c1ccc(Br)cc1	43.1*	-11.6	26.3	0.0	-1.9	29.3%	9.7%
Cn1c(SCc2nc3ccccc3c(=O)[nH]2)nc2ccccc21	-0.2	-0.1	8.4	-3.1	-11.2	nt	nt
CN(Cc1ccccc1)c1ccc(-c2nc(-c3ccccn3)no2)cc1[N+](=O)[O-]	0.9	1.6	nt	nt	nt	nt	nt
Cc1ccc(C(C)C)c(OCCSc2nc(-c3cccs3)nc3cc(=O)[nH]n23)c1	-0.1	-3.2	nt	nt	nt	nt	nt
Cc1cc(-c2cccs2)c2c(N)c(C(=O)c3ccc4c(c3)OCO4)sc2n1	40.7*	-3.8	-10.8	-12.5	22.1	-1.8%	-3.4%
O=C(c1ccco1)N1CCN(Cc2cccc3ccccc23)CC1	57.6*	-22.7	76.0*	14.3	13.9	?	?
Cc1cccc(-n2c(=O)c3c(c4cc(C)ccc4n3C)n(CC(=O)Nc3ccc(C)cc3C)c2=O)c1	0.9	2.4	nt	nt	nt	nt	nt
CCOC(=O)c1c(C)n(C)c2ccc(OCC(O)CNCCc3ccccc3)cc12 (configuration not stated)	2.4	-11.8	30.7*	1.5	-24.8	-6.6%	-3.3%
CCOC(=O)c1ccc(Nc2ccc(C(C)=O)cc2)cc1	nt	nt	nt	3.2	4.5	nt	nt
Cc1cccc(NC(=O)c2nc[nH]c2C(=O)NCc2ccccc2)c1	-0.3	-11.2	-6.6	-4.3	-7.0	-5.1%	-4.4%

Screens as filed in PubChem BioAssay.
